Measurements as given in PMC10668032, “Altered binding affinity of SIX1-Q177R correlates with enhanced WNT5A and WNT pathway effector expression in Wilms tumor”.
The full ranking holds about 33,000 sequences; the median of “e-score” is about -0.053, and the highest 2% start at about 0.38. For the sample, the highest values were picked, then their nearest neighbours and some sequences at random.

molecular target: T1, SIX1 homeodomain (reference allele) (human, UniProt Q15475 108-198); test: universal protein binding microarray; Universal all-10-mer PBM (8x60K, AMADID 030236), 300 nM GST-tagged protein, Alexa Fluor 488 anti-GST; buffer, salt, pH and temperature not stated (as in Berger); high values mean tight binding; conditions: protein: ivt; tags: N-terminal GST; dsDNA, one strand shown
T1 sequence: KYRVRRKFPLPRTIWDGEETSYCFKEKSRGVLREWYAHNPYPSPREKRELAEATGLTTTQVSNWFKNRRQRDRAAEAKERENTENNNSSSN
Method in brief: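 GST-tagged homeodomains were made by in vitro transcription/translation and quantified by anti-GST western blot against a recombinant GST standard curve. They were applied in duplicate at 300 nM final concentration to universal 'all 10-mer' protein binding microarrays (8×60K format). Binding was quantified as 8-mer E-scores with the Universal PBM Analysis Suite.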

Row | Sequence | binding signal [E-score]
1 | ATCACGGA | 0.288 ± 0.0444
2 | ATACTGCA | 0.242 ± 0.0213
3 | TATCAAGA | 0.302 ± 0.0583
4 | ACTTACCG | 0.152 ± 0.00235
5 | CATATCTA | 0.322 ± 0.0223
6 | ATCAGCGG | 0.171 ± 0.08
7 | CGGATGAG | 0.183 ± 0.049
8 | AAGGATAA | 0.167 ± 0.034
9 | AGTTATCC | 0.295 ± 0.00593
10 | CACCGATC | 0.305 ± 0.0428
11 | ATACGGAA | 0.218 ± 0.0296
12 | CCGGGATC | 0.375 ± 0.0348
13 | CCATATCA | 0.472 ± 0.0124
14 | ACACCTTA | 0.238 ± 0.0937
15 | CTCCAGGA | 0.161 ± 0.0145
16 | ACACCACG | 0.263 ± 0.0526
17 | CATGGATC | 0.307 ± 0.0322
18 | GAAAGATA | 0.324 ± 0.096
19 | CCGATACC | 0.478 ± 0.00955
20 | TATCCTAA | 0.238 ± 0.0642
21 | ACGATCCA | 0.284 ± 0.0277
22 | GTCTAGTA | 0.158 ± 0.0279
23 | GGAGATCC | 0.374 ± 0.0453
24 | CATTGATA | 0.391 ± 0.0167
25 | CAATACCC | 0.387 ± 0.00788

Row | Sequence | binding signal [E-score]
26 | ATCGTACC | 0.217 ± 0.0516
27 | ATCGTGTC | 0.274 ± 0.0122
28 | ATTATCGG | 0.24 ± 0.012
29 | GGTGAGAA | 0.162 ± 0.0553
30 | ACCCTATC | 0.346 ± 0.0051
31 | ATGGGGTC | 0.168 ± 0.00238
32 | AAGGATAG | 0.195 ± 0.0349
33 | ACGCATAT | 0.233 ± 0.00465
34 | GTATTAAC | 0.272 ± 0.0619
35 | CCATATGC | 0.159 ± 0.0297
36 | ACATATCA | 0.446 ± 0.0429
37 | CCGGTAGA | 0.151 ± 0.0265
38 | CGATCGCA | 0.284 ± 0.0349
39 | ACACCTGA | 0.281 ± 0.0355
40 | AGATGAGA | 0.224 ± 0.0832
41 | ATCGAGTA | 0.226 ± 0.00853
42 | CACCCGGA | 0.276 ± 0.0383
43 | ACACCCCG | 0.353 ± 0.0394
44 | AATCCCTA | 0.185 ± 0.0203
45 | ATCTCACA | 0.293 ± 0.0554
46 | CGGATCAA | 0.417 ± 0.0173
47 | ATCCTTTC | 0.212 ± 0.0474
48 | ATGCGATA | 0.394 ± 0.037
49 | GCATATAA | 0.175 ± 0.0587
50 | CATGACAC | 0.35 ± 0.0169

Row | Sequence | binding signal [E-score]
51 | CAGACACC | 0.291 ± 0.0577
52 | GCTATCGA | 0.253 ± 0.0112
53 | CAAGTATC | 0.378 ± 0.0659
54 | CCTGTATC | 0.365 ± 0.02
55 | CAGTATCA | 0.465 ± 0.0101
56 | GGATCTCA | 0.298 ± 0.0172
57 | GGATCACA | 0.4356 ± 0.00108
58 | AGATACCA | 0.422 ± 0.0101
59 | ATACCATG | 0.362 ± 0.0283
60 | GCTAGATA | 0.255 ± 0.0399
61 | ACGGGATC | 0.342 ± 0.0556
62 | GTATCGTA | 0.4227 ± 0.00184
63 | ACGATACA | 0.3689 ± 0.00151
64 | ACACCTGG | 0.172 ± 0.0558
65 | CCATGATA | 0.376 ± 0.00711
66 | ATCCACGA | 0.154 ± 0.0369
67 | CCAGATTA | 0.252 ± 0.0366
68 | ACATATCC | 0.381 ± 0.0241
69 | CGCGATCA | 0.272 ± 0.00455
70 | GATAATGC | 0.16 ± 0.00226
71 | AGCAATAC | 0.298 ± 0.00343
72 | ATATGCGC | 0.27 ± 0.0371
73 | CATACTCA | 0.152 ± 0.0301
74 | ATGGGATA | 0.36 ± 0.00494
75 | GAAGTATC | 0.407 ± 0.0492

Row | Sequence | binding signal [E-score]
76 | CAGATCCG | 0.322 ± 0.0638
77 | TCATCGGA | 0.176 ± 0.0293
78 | ATATCACC | 0.463 ± 0.0204
79 | CGTTGATC | 0.152 ± 0.0357
80 | ATACCAGG | 0.3772 ± 0.00332
81 | TAATACTA | 0.276 ± 0.0717
82 | CTTTGATA | 0.331 ± 0.0715
83 | ACCCGACA | 0.239 ± 0.0574
84 | CTTATCCA | 0.186 ± 0.0114
85 | ATCATACG | 0.269 ± 0.0223
86 | TGGATACA | 0.351 ± 0.0427
87 | CCGGATTA | 0.351 ± 0.0231
88 | GAGTATAC | 0.262 ± 0.0252
89 | AGTTAATC | 0.182 ± 0.0377
90 | CAGTATAG | 0.178 ± 0.0386
91 | TACGATAA | 0.175 ± 0.0264
92 | ATACGACG | 0.191 ± 0.00652
93 | ATAGGCGG | 0.1969 ± 0.00138
94 | ACATATAC | 0.244 ± 0.0208
95 | AATACCCC | 0.4268 ± 0.000757
96 | GATCTTCC | 0.2463 ± 0.00105
97 | GCAGATCC | 0.272 ± 0.0482
98 | CCGCTATA | 0.176 ± 0.0395
99 | TATTGGCA | 0.223 ± 0.0277
100 | ATCGCGTA | 0.189 ± 0.0511

Row | Sequence | binding signal [E-score]
101 | AATATCAC | 0.38 ± 0.0781
102 | TACTCGAA | 0.152 ± 0.00667
103 | ACCCGTAG | 0.156 ± 0.0429
104 | ACACCAAC | 0.224 ± 0.00659
105 | ACATCCGG | 0.174 ± 0.064
106 | ACCGGATC | 0.417 ± 0.0393
107 | ATCCACTG | 0.152 ± 0.0476
108 | ACGGATCT | 0.324 ± 0.0553
109 | CATGTATA | 0.223 ± 0.0131
110 | GATATACA | 0.384 ± 0.0104
111 | CGAGATCA | 0.287 ± 0.035
112 | CACTATCG | 0.211 ± 0.013
113 | ATACCATA | 0.3938 ± 0.0037
114 | CGGTAATA | 0.23 ± 0.0198
115 | GTATAAAC | 0.185 ± 0.0191
116 | TATTCTCA | 0.19 ± 0.0783
117 | TATAGCGA | 0.164 ± 0.0391
118 | ATGTATAC | 0.325 ± 0.0321
119 | CAGGATAG | 0.315 ± 0.00491
120 | CCGATCTC | 0.316 ± 0.0192
121 | GCCCGATA | 0.33 ± 0.0332
122 | ATCACTTA | 0.273 ± 0.0813
123 | GATCATGC | 0.242 ± 0.0641
124 | AACCTATC | 0.246 ± 0.0031
125 | GGCTATCA | 0.392 ± 0.0544

Row | Sequence | binding signal [E-score]
126 | CGTATTAG | 0.174 ± 0.0547
127 | AAGATATT | 0.214 ± 0.124
128 | GATCAACA | 0.281 ± 0.0353
129 | CAGGATTA | 0.213 ± 0.0434
130 | CATCCCGA | 0.175 ± 0.0394
131 | ATATCAGG | 0.403 ± 0.0398
132 | ATCCCTCC | 0.329 ± 0.0164
133 | TATCTAAA | 0.301 ± 0.0245
134 | GGGTGTTA | 0.282 ± 0.0105
135 | AATCGGAT | 0.253 ± 0.0252
136 | CATCCTGA | 0.169 ± 0.0388
137 | ACACCGCA | 0.351 ± 0.043
138 | GGTATCTA | 0.426 ± 0.0126
139 | AGAGATAT | 0.335 ± 0.0776
140 | ATACTTTA | 0.261 ± 0.0614
141 | ATACCTTC | 0.323 ± 0.0961
142 | GCGTATCC | 0.369 ± 0.00641
143 | GGCTAATA | 0.201 ± 0.0383
144 | ATCAACGA | 0.201 ± 0.0401
145 | ACTACCTA | 0.157 ± 0.0187
146 | CGATCGCC | 0.257 ± 0.026
147 | CGAATACG | 0.2 ± 0.0406
148 | AGACGATA | 0.363 ± 0.0344
149 | ATCTGGGC | 0.24 ± 0.0045
150 | GAGTATCC | 0.4205 ± 0.00087

Row | Sequence | binding signal [E-score]
151 | CCCGTGTA | 0.171 ± 0.0224
152 | ATCAGGTA | 0.2929 ± 0.00141
153 | CGGGGATA | 0.413 ± 0.0228
154 | GATCGTTA | 0.198 ± 0.00351
155 | CGCCGATA | 0.376 ± 0.0145
156 | CGATCCAG | 0.212 ± 0.123
157 | ATACAAGA | 0.239 ± 0.0188
158 | AAGATCAA | 0.201 ± 0.0668
159 | AAGGATCG | 0.349 ± 0.00351
160 | CGCATATC | 0.414 ± 0.0167
161 | ATATACTA | 0.256 ± 0.0638
162 | GAGGGGTA | 0.257 ± 0.0214
163 | CAATATAC | 0.197 ± 0.0146
164 | CTACGATA | 0.321 ± 0.0303
165 | AATGTATC | 0.363 ± 0.0137
166 | GATATTCC | 0.376 ± 0.0303
167 | ATACGGTC | 0.256 ± 0.0328
168 | AACCTATA | 0.205 ± 0.0654
169 | AGATAGTG | 0.152 ± 0.0589
170 | ACCCGATA | 0.4 ± 0.0453
171 | CCACTATC | 0.227 ± 0.0482
172 | AGCCCCTA | 0.153 ± 0.0497
